Experimental findings from PubChem BioAssay (NCI) are described below.

The panel holds about 83,000 compounds, 20% with a hit somewhere; the sample as a whole holds those more often.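 Cell lines were cultured in 96-well plates, exposed to a single compound concentration, and assessed for percent growth 48 hours later.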 Values without a mark were called inactive. Active and inactive are the calls of the source.

The subject of the assay is HT29 colon. The assay can be described thus: NCI-60 one-dose screen, 48 h (100 = growth as untreated, 0 = no growth, -100 = all killed). Particulars: 10 µM unless noted. How it is done:
Growth inhibition of the HT29 human tumor cell line is measured as a screen for anti-cancer activity. Cells are grown in 96 well plates and exposed to the test compound for 48 hours. Compounds are tested at a single concentration, which is 10^-5 M for most compounds. The reported endpoint is percent growth (GI% or GIPRCNT), where numbers from 0 - 100% represent growth inhibition, and numbers from -100% - 0 represent cell death. For example, a value of 40 represents 60% growth inhibition. A value of 0 means no net growth occurred over the course of the experiment. A value of -40 indicates 40% of cells at the beginning of the experiment died by the end of the experiment. A value of -100 means all cells are dead at the end of the experiment.
NCI-60 Human Tumor Cell Lines Screen was performed using the standard one-dose NCI protocol, which is described in more detail at https://dtp.cancer.gov/discovery_development/nci-60/default.htm.
Compounds with GIPRCNT values below 10 were considered active. Activity score was based on GIPRCNT using the following formula: […]
Score is 0 for GIPRCNT values of 100 or above, 50 for GIPRCNT values of 0, and 100 for GIPRCNT values of -100.
As to `O=S(=O)(NCCNc1cc(-c2cn(-c3ccccc3)nc2-c2cccc(O)c2)ccn1)c1ccc(F)cc1`, the growth was 1.75% (active). As to `CC1(C)C(=O)/C(=C\c2cccnc2)C[C@]2(C)[C@H]3CC[C@@H]4[C@@H](C(=O)/C=C/c5ccncc5)CC[C@@]4(C)[C@]3(C)CC[C@@H]12`, the growth was 9.87% (active). On to `CC(C)=CCC[C@](C)(O)[C@H]1CC[C@]2(C)[C@@H]1CC[C@@H]1[C@@]3(C)C/C(=C/c4ccc(Br)cc4)C(=O)C(C)(C)[C@@H]3CC[C@]12C`, for which the growth was 77%. Regarding `O=c1c(CNc2ccc(S(=O)(=O)Nc3nccs3)cc2)coc2ccccc12`, the growth was 101%.

Regarding `O=C1/C(=C\c2ccco2)SC(=S)N1CCc1ccc(O)cc1`, the growth is 114%. Turning to `Cc1ccc(Sc2sc(-c3ccccc3)nc2[P+](c2ccccc2)(c2ccccc2)c2ccccc2)cc1`, the growth is 3.9% (active).

Take `C=C(C)[C@@H]1CC[C@]2(C)[C@H](CC[C@@H]3[C@H]4[C@H]5OC[C@@]4(CCC5(C)C)CC[C@]32C)[C@@]1(C)CCCN`: the growth was 6.05% (active). For `COc1cc(OC)c2c(c1)c1nc3cc(C)c(C)cc3nc1n2CCN(C)C`, the growth is 85.8%. In the case of `COc1cc(/C=N/NC(=S)NNC(=S)NC2CCCCC2)cc(OC)c1OC` it was 108%; in that of `CC(C)(C)c1cc(-n2c(-c3ccc(Cl)cc3)nc3cc(C(=O)Nc4ccc(Cl)cc4)ccc32)n[nH]1`, 89.5%; in that of `COc1cc(-c2cc3ncccc3c3nc(N)c4cccnc4c23)cc(OC)c1OC`, 4.14% (active). With `COc1ccc2c3c(c4ccccc4cc13)C(=O)N(CCN(C)CCN)C2=O`, the growth was -65.2% (active). Turning to `CC(C)(C)c1ccc(OCCCCCCCN2CCNCC2)cc1`, the growth was 6.93% (active). `CC(=O)O[C@H]1CC[C@]2(C)[C@H]3CC=C4[C@@H]5[C@H](C)[C@@H](C)CC[C@]5(C(=O)NCCNCCNCCN)CC[C@@]4(C)[C@]3(C)CC[C@H]2C1(C)C`: the growth was 42.5%.

`Fc1ccc2[nH]cc(-c3nc(-c4c[nH]c5ncccc45)cs3)c2c1`: the growth is 21.7%. For `Cc1cc(C)c(NC(=O)c2sc3nc4c(cc3c2N)CCCC4)c(C)c1`, the growth is 13.9%.

Consider `O=C(CCCCCn1c2ccccc2c2c3c(c4c5ccccc5[nH]c4c21)C(=O)N(O)C3=O)N1CCOCC1`, for which the growth was 0.235% (active). As to `COc1cnc2c(c1)C(=O)c1c-2n(CCCNC2=NCCS2)c(=O)c2cc([N+](=O)[O-])ccc12`, the growth is -42.4% (active). As for `COc1ccc(C2c3ccccc3NC(=O)N2C2CCN(C)CC2)c(OC)c1` (stereo not given), the growth was 100%. Take `CCC1C(=O)COC1=O` (stereo not given): the growth is 62.7%.

Consider `Cn1c(/C(C#N)=C/c2ccc3ccccc3c2)cc2ccccc21`, for which the growth was 21.8%.

With `CC(C)=CCC[C@](C)(O)[C@H]1CC[C@]2(C)[C@@H]1CC[C@@H]1[C@@]3(C)C/C(=C/c4cccc([N+](=O)[O-])c4)C(=O)C(C)(C)[C@@H]3CC[C@]12C`, the growth is 55.4%. Regarding `Cc1ccc(S(=O)(=O)Nc2ccc(-c3cc(-c4cccc(F)c4)c(C#N)c(=O)[nH]3)cc2)cc1`, the growth is 54.6%. For the molecule `O=C1CNCCN1`, the growth was 100%. Under `CC(C)=CCC/C(C)=C/CC/C(C)=C/CSC[C@H](NC(=O)CCCCCN1CCN(C)CC1)C(=O)NC1CCCCCC1` stands -48.3% (active). Consider `C/C(=N\Nc1ccc2ccccc2n1)c1ccccn1`, for which the growth was -2.94% (active). Take `CCCCC[C@H]1C/C=C2/C(=O)C=C[C@@H]2C/C=C\CCCC(=O)O[C@@H](CCCCC)C/C=C2/C(=O)C=C[C@@H]2C/C=C\CCCC(=O)O1`: the growth was -77.9% (active). As to `Nc1ncnc2nc(Br)[nH]c12`, the growth was 102%. For the molecule `CCOc1ccc(NC(=O)c2ccccc2-c2ccccc2C(=O)O)cc1`, the growth is 107%. As to `CC(=O)O[C@@H]1CCN2C(=O)N(C)c3ccccc3[C@@H]2C1`, the growth was 104%.

`CC(C)c1cc(C(=O)O)c(O)c(C(C)C)c1.CC(C)c1cc(C(=O)O)c(O)c(C(C)C)c1.[Mn]`: the growth is 119%.

As for `CN1CCN(CCOc2ccc(-c3cnc4c(-c5ccccc5F)cnn4c3)cc2)CC1`, the growth was -38% (active).

For `CC1(C)[C@@H](O)CC[C@]2(C)[C@H]3CC[C@@H]4[C@H]5[C@H](C(=O)/C=C/c6ccc(C(F)(F)F)cc6)CC[C@]5(CO)CC[C@@]4(C)[C@]3(C)CC[C@@H]12`, the growth is 36.1%. `O=[N+]([O-])c1ccc(N/N=C(\C(=N/Nc2ccc([N+](=O)[O-])cc2[N+](=O)[O-])c2ccccc2)c2ccccc2)c([N+](=O)[O-])c1`: the growth was 63.5%. For `O=C(NC(Cc1cn(Cc2ccccc2)cn1)C(=O)O)OCC1c2ccccc2-c2ccccc21` (stereo not given), the growth is 98.1%. Under `Brc1ccc2[nH]cc(-c3nc(-c4c[nH]c5ncccc45)cs3)c2c1` stands 9.69% (active).

`Oc1cc(/C=C/c2nc(N3CCOCC3)c3cc(Cl)c(Cl)cc3n2)cc(O)c1O`: the growth is 120%. For the molecule `Oc1ccccc1/C=N\NC(=S)Nc1ccc(F)cc1`, the growth was 39.1%. For the molecule `CC1(C)C=CC[C@]2(C)[C@H]3CC[C@@H]4[C@H]5[C@H](C(=O)/C=C/c6cccnc6)CC[C@]5(CO)CC[C@@]4(C)[C@]3(C)CC[C@@H]12`, the growth was -28% (active). Take `Cc1cc(Cl)nc(N(CCNc2ccnc3cc(Cl)ccc23)Cc2ccco2)n1`: the growth is 30.3%.
